{"source": "PubChem BioAssay (EPA / NIEHS)", "key": {"[1]": {"biological_target": "Cellular tumor antigen p53 (Homo sapiens) (UniProt P04637)", "sequence (P04637 whole entry, looked up)": "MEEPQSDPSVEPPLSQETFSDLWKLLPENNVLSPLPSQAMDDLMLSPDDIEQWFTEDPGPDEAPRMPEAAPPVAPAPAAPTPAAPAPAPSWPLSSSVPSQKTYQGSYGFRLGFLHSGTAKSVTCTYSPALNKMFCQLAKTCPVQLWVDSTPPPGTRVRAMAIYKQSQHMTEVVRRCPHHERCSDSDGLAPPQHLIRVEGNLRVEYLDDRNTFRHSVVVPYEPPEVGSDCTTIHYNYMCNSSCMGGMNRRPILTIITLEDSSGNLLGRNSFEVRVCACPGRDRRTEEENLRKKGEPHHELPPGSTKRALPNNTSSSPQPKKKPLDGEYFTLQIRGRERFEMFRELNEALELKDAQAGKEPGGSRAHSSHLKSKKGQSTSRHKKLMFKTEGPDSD", "assay": "TOX21_p53_BLA_p2_ratio: Tox21 HCT-116 p53 Agonism Beta-lactamase Assay, Ratio, Phase 2 (AID 2283592)", "procedure,_shortened": "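Ratio endpoint: beta-lactamase cleavage of CCF4-AM, blue (460 nm) over green (530 nm). HCT116 reporter line; 16 h treatment, 37C; substrate 2 h RT.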"}, "[2]": {"assay": "TOX21_p53_BLA_p3_viability: Viability Assessment in the Tox21 HCT-116 p53 Agonism Beta-lactamase Assay, Phase 3 (AID 2283593);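 note: cells exposed to compound for 16 h before reading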", "procedure,_shortened": "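Cellular ATP was quantified by CellTiter-Glo luminescence, read after 30 min at room temperature. Beforehand, HCT116 cells (4000/well) received compound 5 h post-seeding, 217-fold diluted from DMSO, then incubated 16 h at 37C.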"}, "[3]": {"biological_target": "Cellular tumor antigen p53 (Homo sapiens) (UniProt P04637)", "assay": "TOX21_p53_BLA_p3_ratio: Tox21 HCT-116 p53 Agonism Beta-lactamase Assay, Ratio, Phase 3 (AID 2283596)", "procedure,_shortened": "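Cells were seeded at 4000/well, rested 5 h at 37C, then dosed with DMSO compound solutions (217-fold dilution) for 16 h. CCF4-AM substrate was loaded for 2 h at room temperature, and the 460/530 nm emission ratio was fitted for gain of signal versus DMSO.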"}, "[4]": {"assay": "TOX21_p53_BLA_p4_viability: Viability Assessment in the Tox21 HCT-116 p53 Agonism Beta-lactamase Assay, Phase 4 (AID 2283597);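 note: hits lower the luminescence signal meaning cytotoxicity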", "procedure,_shortened": "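Cytotoxicity was inferred from loss of CellTiter-Glo luminescence. HCT116 cells had been dosed with compounds after 5 h plating, incubated 16 h at 37C and 5% CO2, and exposed to the CCF4-AM substrate for 2 h.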"}, "[5]": {"biological_target": "Cellular tumor antigen p53 (Homo sapiens) (UniProt P04637)", "assay": "TOX21_p53_BLA_p5_ratio: Tox21 HCT-116 p53 Agonism Beta-lactamase Assay, Ratio, Phase 5 (AID 2283599)", "procedure,_shortened": "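Beta-lactamase reporter ratio (blue 460 nm over green 530 nm, 405 nm excitation) after 2 h CCF4-AM loading, in HCT-116 cells exposed 16 h at 37 C to compounds pinned at 217-fold dilution. Increases relative to DMSO baseline scored.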"}}, "note": "Inconclusive results are not listed. The source made the active and inactive calls. Rule for the calls: active = hit-call score of the fitted dose curve at least 0.9, where 1 is the maximum; inconclusive = response in the unintended direction; inactive = score below 0.9.", "data": [{"smiles": "Cc1cc(=O)oc2cc(N(C)C)ccc12", "values": [{"measurement": "AC50", "setting": "[1]", "value": "51.5 µM (active)"}, {"measurement": "outcome", "setting": "[2]", "value": "inactive"}, {"measurement": "AC50", "setting": "[3]", "value": "50.6 µM (active)"}, {"measurement": "outcome", "setting": "[4]", "value": "inactive"}, {"measurement": "AC50", "setting": "[5]", "value": "47.9 µM (active)"}]}]}
